ULK1 primary: inhibitors of human ULK1 kinase; AID 1259251; 1.9% of 30,000 active; inhibition, % at 5.96 µM; O75385; AlphaScreen Atg13 phosphorylation by ULK1, luminescence; in the data active means inhibition above about 43%;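 further: 0% = median of compound wells and 100% = no enzyme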
Target sequence (O75385 whole entry, looked up): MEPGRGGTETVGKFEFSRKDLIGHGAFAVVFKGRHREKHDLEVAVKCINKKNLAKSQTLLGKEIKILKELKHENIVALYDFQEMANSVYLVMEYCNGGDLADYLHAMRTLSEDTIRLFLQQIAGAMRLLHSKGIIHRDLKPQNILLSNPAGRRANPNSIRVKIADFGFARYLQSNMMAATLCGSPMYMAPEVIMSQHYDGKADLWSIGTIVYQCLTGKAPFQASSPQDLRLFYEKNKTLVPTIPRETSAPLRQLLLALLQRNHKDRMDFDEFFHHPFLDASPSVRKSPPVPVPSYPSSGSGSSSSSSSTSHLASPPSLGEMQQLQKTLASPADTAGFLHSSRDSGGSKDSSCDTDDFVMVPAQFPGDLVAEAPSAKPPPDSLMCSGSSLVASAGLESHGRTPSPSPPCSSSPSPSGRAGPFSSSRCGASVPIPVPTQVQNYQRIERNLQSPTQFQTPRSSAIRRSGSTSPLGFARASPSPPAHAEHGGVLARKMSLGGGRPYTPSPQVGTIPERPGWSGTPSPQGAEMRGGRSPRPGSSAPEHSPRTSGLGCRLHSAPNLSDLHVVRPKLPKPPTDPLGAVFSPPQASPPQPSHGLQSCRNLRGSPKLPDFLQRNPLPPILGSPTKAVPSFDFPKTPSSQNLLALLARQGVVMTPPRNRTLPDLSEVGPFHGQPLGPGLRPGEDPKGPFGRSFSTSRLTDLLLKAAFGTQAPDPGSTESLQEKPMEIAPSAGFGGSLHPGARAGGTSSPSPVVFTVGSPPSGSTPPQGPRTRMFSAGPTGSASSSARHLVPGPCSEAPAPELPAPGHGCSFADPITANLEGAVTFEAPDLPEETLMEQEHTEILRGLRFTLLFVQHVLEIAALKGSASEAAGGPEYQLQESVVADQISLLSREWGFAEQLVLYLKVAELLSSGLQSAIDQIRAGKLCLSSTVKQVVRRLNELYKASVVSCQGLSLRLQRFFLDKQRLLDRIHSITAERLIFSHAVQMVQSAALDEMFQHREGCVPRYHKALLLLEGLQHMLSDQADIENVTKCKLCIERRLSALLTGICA
ASK1 inh: human ASK1 kinase inhibition, primary screen | Q99683 | AlphaScreen MKK6 phosphorylation by ASK1, luminescence | inhibition, % at 7.44 µM | 0.99% of 22,000 active; in the data active means inhibition above about 35%;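 further: 0% = median of compound wells and 100% = no enzyme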
* marks the source's active call; other numbers are inactive results; nt = not tested or not shown. Compounds with a hit are over-represented: about 2.5% of the library has one in this group of screens.

SMILES	ULK1 primary	ASK1 inh
Cc1ncn(-c2ccc(Nc3nccc(-c4ccc(C#N)c(N5CCOCC5)c4)n3)cc2)n1	-20	1
COc1cc2nc(NCc3cccnc3)nc(Nc3ccc(NC(C)=O)cc3)c2cc1OC	-1	-4
COc1ccc2c(c1)CC(c1nc3c(OC)cc(-c4cn[nH]c4)cc3c(=O)[nH]1)CO2 (stereo unspecified)	-5	-14
COc1ccc(-c2cc(NCCCN3CCCC3=O)nc(N)n2)cc1	-5	-5
CC(C)N(CCNC(=O)Cc1cn(-c2ccc(Nc3nc4ccccc4n3C)nn2)c2ccccc12)C(C)C	-3	9
Cc1noc(C)c1-c1nc(Nc2ccc(N3CCOCC3)cc2)c2ncn(C3CCCCC3)c2n1	50*	7
c1ccc(Nc2cc(Nc3ccncc3)ncn2)cc1	61*	20
CC(NC1CC1)c1ccc2c(c1)CC(c1nc3ccc(-c4ccnc(N)n4)cc3[nH]1)CO2 (stereo unspecified)	-2	8
CCS(=O)(=O)c1ccc(-c2ccnc(Nc3ccc(S(N)(=O)=O)cc3)n2)cc1	15	-24
CC(C)c1nnc(-c2cc3ccccc3n2Cc2ccccc2)o1	-5	nt
CC(C)NC(=O)c1cccc(NC(=O)Nc2ccc(-c3ncnc4[nH]ccc34)cc2)c1	47*	15
O=C(Cc1cn(-c2ccc(NCCCN3CCCC3=O)nn2)c2ccccc12)Nc1ccc(N2CCOCC2)cc1	47*	-1
COc1ccc2c(c1)C[C@H](C(=O)Nc1ccc(-c3cn[nH]c3)cc1OCCN(C)C)CO2	-4	-6
CN=c1oc2ccc(Br)cc2cc1C(N)=O	-11	nt
CN1CCc2cccc3c2[C@H]1Cc1ccc(O)c(O)c1-3	46*	nt
CC(C)n1cnc2c(NCCCN3CCCC3=O)nc(Nc3ncccn3)nc21	-5	-9
Cn1c(Nc2nc(NC3CC3)c3ncn(-c4ccsc4)c3n2)nc2ccccc21	0	-14
Nc1oncc1-c1ccc(NC(=O)C2COc3ccccc3O2)cc1 (stereo unspecified)	4	2
CC(C)n1cnc2c(Nc3ccccc3)nc(Nc3ccccn3)nc21	49*	-4
CC(C)n1c(N2CCCC2CO)nc2c(NCc3ccccc3)ncnc21 (stereo unspecified)	21	13
NC(=O)c1ccccc1Nc1cc(NC(=O)Cc2ccc3c(c2)OCO3)ncc1C(F)(F)F	-23	19
c1ccc(-c2nc3ncnc(Nc4ccc(N5CCOCC5)cc4)c3[nH]2)cc1	-1	15
COc1cc2nc(Nc3ccc(N4CCOCC4)cc3)nc(Nc3ccc(OCCN4CCCCC4)cc3)c2cc1OC	-8	49*
c1cnn(Cc2ccc(Nc3nccc(-c4cncc(N5CCOCC5)c4)n3)cc2)c1	30	-4
COc1cccc(CNC(=O)c2nc3ccc(-c4cn[nH]c4)cc3[nH]2)c1	0	-2
SMILES	ULK1 primary	ASK1 inh
O=C(O)c1c(Cl)c(Cl)c(Cl)c(Cl)c1-c1c2cc(I)c(=O)c(I)c-2oc2c(I)c(O)c(I)cc12	45*	nt
O=C(c1ccc(Nc2nccc(-c3ccc4nc(C5CC5)[nH]c(=O)c4c3)n2)cc1)N1CCCC1	84*	-71
NC(=O)C1CCN(c2ccc3cccc(OCc4cccc(Cl)c4)c3n2)CC1	-22	nt
CCCNC(=O)c1ccnc(-c2ccc(OC)cc2)c1	-3	-9
CN(C)c1cccc(Nc2nc(Nc3ccccc3)c3[nH]cnc3n2)c1	15	30
FC(F)(F)c1cccc(CNc2ccnc(Nc3ccccc3)n2)c1	-20	-1
COc1cc(Nc2ccnc(-c3ccc(N4CCOCC4)nc3)n2)cc(OC)c1OC	74*	8
COc1ccc(CCNc2nc(N3CCN(c4ccccn4)CC3)nc3c2ncn3Cc2ccc(C(F)(F)F)cc2)cc1	-3	16
O=C(Nc1ccccc1)Nc1cnn(-c2ccc3c(c2)C(Nc2ccc(N4CCOCC4)cc2)CCC3)c1 (stereo unspecified)	45*	6
O=C1CCCN1CCCNc1nc(Nc2ccc(N3CCOCC3)cc2)nc2nc[nH]c12	54*	3
COC1CCN(c2cc(C#N)cc(-c3ccnc(Nc4ccc(-n5cnc(C)n5)cc4)n3)c2)CC1	0	-8
N#Cc1cc(-c2ccnc(Nc3ccc(-c4nn[nH]n4)cc3)n2)ccc1N1CCC(O)CC1	75*	-31
N#Cc1cc(-c2ccnc(Nc3ccc(N4CCC(O)CC4)cc3)n2)cc(N2CCOCC2)c1	-62	32
O=C(NCCN1CCOCC1)c1ccc2nc(Oc3ccccc3)sc2c1	8	3
COc1ccc(CCNc2nc(Nc3ccc(C(F)(F)F)cc3)nc3c2ncn3Cc2ccc(C(F)(F)F)cc2)cc1	-17	4
NC(=O)c1ccccc1Nc1cc(Oc2ccccc2F)ncc1C(F)(F)F	-8	1
CC(=O)Nc1ccc(O)cc1	-2	nt
N#C/C(=C\c1nn(-c2ccccc2)c(N)c1C#N)c1ccco1	45*	nt
O=C(O)c1cc(O)c2c(c1)[C@@H]([C@H]1c3cc(C(=O)O)cc(O)c3C(=O)c3c(O[C@H]4O[C@H](CO)[C@@H](O)[C@H](O)[C@H]4O)cccc31)c1cccc(O[C@H]3O[C@H](CO)[C@@H](O)[C@H](O)[C@H]3O)c1C2=O	67*	nt
Cc1nn(C)c(C)c1-c1nc2ccc(C(=O)NCCOc3ccccc3)cc2s1	-7	6
CN(C)C(=O)c1cc(-c2cn[nH]n2)ccc1NC(=O)C1COc2ccccc2O1 (stereo unspecified)	5	3
CC(C)N(CCNC(=O)c1ccc(-c2ccccc2)s1)C(C)C	-7	0
Cc1cc(Nc2cc(Nc3ccccc3C(N)=O)ccn2)ccc1N1CCOCC1	6	7

Screening results as filed in PubChem.
